From PubChem BioAssay
An excerpt weighted towards active compounds, which were near 20% of everything screened.
Shiga toxin inh: blocks Shiga toxin action in Vero cells. inhibition, % at 38.7 µM. Vero cells, Shiga toxin protein synthesis inhibition reporter. actives 9.2% (n = 290,000). AID 2315; in the data active means inhibition mostly above about 28%, no sharp cut-off; inactive means mostly below about 43%; further: 0% is about no effect
Pf growth 96h: inhibits malaria parasite growth, 96 h; P. falciparum luciferase reporter growth, 96 h; Potency, µM (highest dose often 28.7 µM), without a hit: top-dose activity change, negative = inhibition, usual class: inhibitors; actives 6.9% (n = 320,000); further: potency means the concentration at half of the fitted maximal effect; on the % scale 0 is the no-effect control and ±100 the full control effect
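Two-generation exposure (96 h) targets delayed-death phenotype. Reporter parasites carrying integrated firefly luciferase, in red cells at 2% hematocrit and 0.05% parasitemia final, kept at 37 C, 5% CO2; luminescence loss indicates inhibition.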
Pf growth 48h: P. falciparum growth inhibition at 48 hours (one generation); P. falciparum luciferase growth in erythrocytes, 48 h; Potency, µM (doses to about 28.7 µM), without a hit: at the top dose activity change, negative = inhibition, actives largely listed as inhibitors; actives 5.9% (n = 310,000); further: potency means the concentration at half of the fitted maximal effect; on the % scale 0 is the no-effect control and ±100 the full control effect
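Here the parasites carry a stable luciferase gene and grow inside erythrocytes in Albumax-based RPMI medium with compound for one erythrocytic cycle. Activity is scored as loss of luminescent signal.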
HCMV antiviral: blocks human cytomegalovirus replication. actives 4.5% (n = 410,000). activity change, negative = inhibition, % at 57.5 µM. HFF cells, HCMV-luciferase reporter, 72 h; active compounds read low; in the data active means activity change below about -60%; inconclusive means no clear call, values can overlap the other calls; inactive means above about -39%; further: on the % scale 0 is the no-effect control and ±100 the full control effect
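Two-dose cell screen: HFF monolayers treated with compounds and infected with luciferase-expressing HCMV at 1 PFU/cell, 72 h at 37C, then lysed for luciferase measurement.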
CHX counter: affects cycloheximide protein synthesis inhibition readout, counter-screen; cell reporter, cycloheximide protein synthesis inhibition counterscreen; actives 12% (n = 300,000); max response, %; in the data active means max response mostly above about 13%, no sharp cut-off; inactive means mostly below about 14%; further: read at 38.3 µM for the half of the compounds with a filed dose; 0% is about no effect
* marks the source's active call; other numbers are inactive results; i = inactive; ? = inconclusive; / = not tested or not shown; [ ] = another dose, or the depositor's remark. Unless noted, the call rests on the fitted dose curve; in most records, active means well fitted inhibition curve with a large enough effect; inconclusive means small, poorly fitted or top-dose-only effect, or another doubt; inactive means no such curve, though single readings can be large or run the other way.

SMILES	Shiga toxin inh	Pf growth 96h	Pf growth 48h	HCMV antiviral	CHX counter
CCCCNC(=O)Nc1ccon1	-18	17%	9%	-28	11
C=CCC1(CC=C)CCCN1C(=O)CC1C(=O)NCCN1Cc1cc(OC)cc(OC)c1 (configuration not stated)	-10	?	15µM*	9	1
O=[N+]([O-])c1ccc(C2Nc3cccc4cccc(c34)N2)cc1	-13	13µM*	-85%	53	1
Cc1ccccc1C(=O)N1CCN(c2ccc(NC(=O)Cc3ccccc3)cc2)CC1	-11	?	?	18	7
CC(C)c1ccc(Nc2cc3c(cn2)ncn3CC2CC2)cc1	/	/	/	5	/
CCN1CCN(CC2COc3ccccc3O2)CC1 (configuration not stated)	3	4%	35%	-64*	2
CNS(=O)(=O)c1cc(-c2nn3c(C)nnc3c3ccccc23)ccc1C	/	/	/	-62*	/
Cc1c(Cl)cccc1NC(=O)c1ncoc1-c1ccco1	/	/	/	44	/
COc1cc(CCCN2C(N)=NC[C@@H]2Cc2ccc(O)cc2)cc(OC)c1OC	3	2.3µM*	?	-5	-3
N#CCc1nc(CSc2nc3ccccc3o2)cs1	70*	?	129%	19	25
Cc1cnc(Nc2nc3ccccc3o2)nc1C(=O)Nc1cccc(C(F)(F)F)c1	23	29%	?	-74*	2
Cc1cccc(C(=O)NNC(=O)c2ccccc2[N+](=O)[O-])c1	-8	?	20%	17	-4
COc1cccc(N2CCN(S(=O)(=O)c3ccc4c(c3)NC(=O)C(C)C(=O)N4)CC2)c1 (configuration not stated)	-11	?	-23%	?	-2
O=C(COc1ccc(F)cc1)Nc1cc(S(=O)(=O)N2CCCCC2)ccc1N1CCCCC1	/	7.4µM*	3.7µM*	-15	/
O=C(NCC1CCCO1)c1ccc(Br)c(S(=O)(=O)N2CCOCC2)c1 (configuration not stated)	/	1.3µM*	?	-35	/
CC(=O)Nc1sc2c(c1CN1CCN(c3ccc(F)cc3)CC1)CCCC2	-16	9.3µM*	/	1	-4
COC(=O)c1ccccc1N=Nc1c(N)n[nH]c1N	-5	-2%	-4%	35	1
CCCCN1CC(O)=C(c2nc3ccccc3[nH]2)C1=N	72	3%	36%	21	47*
O=C(CSc1ncccn1)NCC1CCCO1 (configuration not stated)	/	/	/	15	/
Cc1ccc(C(=O)O/N=C(\N)c2ccccc2)c(Cl)c1	16	35%	15%	?	36*
O=C(Cc1ccc(Nc2nc3ccc(Br)cc3[nH]2)cc1)NCCc1cccs1	19	3.3µM*	1.9µM*	-11	15*
COc1ccc(CC(CC(=O)O)C(=O)Nc2ccc(OC)cc2)cc1 (configuration not stated)	1	?	3%	14	-3
Cc1cc(C(=O)Nc2sc3c(c2C#N)CCCC3)no1	52*	-4%	295%	78	37*
CCOC(=O)N1CCc2c(sc3c2c(=O)n(-c2ccc(F)cc2)c(=O)n3CC(=O)c2ccc(Cl)cc2)C1	/	/	/	-18	/
C/C(=N\NC(=O)c1ccc(NS(=O)(=O)c2cccs2)cc1)c1ccc(Cl)cc1	-58	-20%	-3%	22	1
SMILES	Shiga toxin inh	Pf growth 96h	Pf growth 48h	HCMV antiviral	CHX counter
O=C(Nc1ccc2c(c1)OCCO2)c1ccccn1	31	420%	375%	-24	12*
COc1cc(OC)c2c(-c3ccccc3)cc(=O)oc2c1C(CCN1CCOCC1)c1ccc2c(c1)OCO2 (configuration not stated)	-2	/	/	-20	19
CCN(CC)CCNc1nc(-c2cccs2)c(CC(=O)O)s1	-10	-14%	12%	-87*	1
CCOC(=O)c1[nH]c(C)c(CN(CCc2ccccc2)S(C)(=O)=O)c1C	-21	17%	/	4	-1
O=[N+]([O-])CC1(n2nc3ccccc3n2)CCCCC1	/	83%	-12%	/	/
CCn1cc(CN(C)C(=O)/C=C/c2ccc([N+](=O)[O-])cc2)c(C)n1	16	?	7%	26	0
O=C1Nc2ccccc2/C1=C/C(=O)c1cccs1	-14	/	15%	-95*	11
Cc1cccc(-n2c(SCC(=O)NCc3ccco3)nnc2-c2ccco2)c1	4	5.2µM*	?	-24	-4
CCN1CCN(c2ccc(NC(=O)Cc3ccccc3)cc2)CC1	67*	-12%	8%	37	15*
O=C(Nc1ccc(Cl)c(Cl)c1)N1CCC(N2CCCCC2)CC1	-16	12%	1%	21	-5
CCc1nnc(NC(=O)c2nc(S(=O)(=O)Cc3cccc(C)c3)ncc2Cl)s1	74*	35%	-4%	-101*	58*
CC(=O)c1ccc(NC(=O)CNCc2cccs2)cc1	52*	39%	/	33	54*
CC1CC1C(=O)OCC(=O)Nc1ccc(N=Nc2ccccc2)cc1 (configuration not stated)	93*	348%	233%	174	55*
COc1ccc(OCC(=O)Nc2ccc(OC)c(S(=O)(=O)N3CCCCC3)c2)cc1	/	7%	-6%	-25	/
COc1ccc2cc(-c3ccccc3)ncc2c1	85*	162%	290%	100	42*
CCOc1ccc(NC(=O)c2cc3c(-c4ccccc4F)nn(C)c3s2)cc1	/	/	/	3	/
COCCNC(=O)C1CC(c2cccc(OC)c2)=NO1 (configuration not stated)	-24	-20%	17%	21	16
CC1CCCC(NC(=O)CN2C(=O)NC(c3ccccc3)(c3ccccc3)C2=O)C1C (configuration not stated)	/	?	15µM*	12	/
O=C(CCc1ccccc1)Nc1ccc(S(=O)(=O)N2CCCC2)cc1	-1	8.3µM*	?	-32	-2
Cc1cc(N(C)/N=C/c2ccccc2O)nc(-c2ccccc2O)n1	11	?	?	13	-3
COc1cc(C(=O)OC2CC3CCC2(C)C3(C)C)ccc1OC(C)=O (configuration not stated)	-4	?	?	32	16*
O=C(O)CNC(=O)c1ccc(NC(=O)/C(=C/c2ccccc2)NC(=O)c2ccccc2Br)cc1	-15	2%	-27%	-18	0
Cc1cccc2cc(C#N)c(NCCNS(=O)(=O)c3ccc4c(c3)OCCO4)nc12	-7	5.2µM*	-15%	13	-5
COc1ccc(OCc2cc(C(=O)N(C)CCC3CCOCC3)no2)c(Cl)c1	60*	?	3%	12	32*
CCOC(=O)c1[nH]c(C)c(CCC(=O)NCc2ccc(CC)cc2)c1C	/	/	/	0	/
